# Measurements: ChEMBL document CHEMBL3988442, “University of Dundee, Small-Polar-MMV Screening Library” (2021)
# Biological target: T1, Methionyl-tRNA synthetase, putative (Leishmania donovani (strain BPK282A1)) (UniProt E9BF75)
# T1 sequence (whole entry): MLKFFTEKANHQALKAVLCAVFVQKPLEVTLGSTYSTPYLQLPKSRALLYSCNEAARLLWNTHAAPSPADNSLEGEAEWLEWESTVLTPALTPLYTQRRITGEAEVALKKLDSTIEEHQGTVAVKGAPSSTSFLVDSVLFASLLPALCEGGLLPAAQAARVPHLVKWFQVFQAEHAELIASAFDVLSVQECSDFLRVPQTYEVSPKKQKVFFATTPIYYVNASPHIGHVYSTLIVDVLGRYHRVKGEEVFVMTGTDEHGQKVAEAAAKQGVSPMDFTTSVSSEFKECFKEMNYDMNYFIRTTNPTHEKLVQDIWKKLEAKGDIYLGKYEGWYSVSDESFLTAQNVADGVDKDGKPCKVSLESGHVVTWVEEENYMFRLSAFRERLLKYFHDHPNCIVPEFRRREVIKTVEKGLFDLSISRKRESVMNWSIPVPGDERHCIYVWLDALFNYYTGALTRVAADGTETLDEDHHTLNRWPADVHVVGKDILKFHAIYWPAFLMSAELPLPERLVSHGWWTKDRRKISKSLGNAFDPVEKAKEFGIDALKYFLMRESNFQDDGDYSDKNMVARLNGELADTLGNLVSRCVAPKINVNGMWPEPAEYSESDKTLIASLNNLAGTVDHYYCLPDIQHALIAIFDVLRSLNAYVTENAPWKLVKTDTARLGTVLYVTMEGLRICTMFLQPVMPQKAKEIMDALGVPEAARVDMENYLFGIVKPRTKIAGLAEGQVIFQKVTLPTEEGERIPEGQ
# Test: Leishmania donovani Methionine tRNA synthetase (LdMetRS):v7. Dose response assay
# Assay type: functional
# Parameters: conc 80 nM, time 150 minutes
smiles,measurement,setting,value
Cc1nc(N[C@@H](C)C(=O)O)c2c3c(sc2n1)CCCC3,PXC50,MAX_EFFECT 7.446808511,< 4
same,PXC50,MAX_EFFECT 9.32642487,< 4
CN(CCO)c1nc(-c2ccsc2)nc2sc3c(c12)CCCC3,PXC50,MAX_EFFECT 26.13333333,< 4
same,PXC50,MAX_EFFECT 28.04232804,< 4
COCCNc1nc(-c2ccccn2)nc2sc3c(c12)CCCC3,PXC50,"BOTTOM 1.822787583, HILLSLOPE 1.291311311, MAX_EFFECT 71.49122807, TOP 102.6012048",4.27
same,PXC50,"BOTTOM -5.083400143, HILLSLOPE 1.043102409, MAX_EFFECT 66.66666667, TOP 106.555572",4.25
COC(=O)CNc1nc(Nc2ccc(F)c(F)c2)nc2c1cnn2C,PXC50,"BOTTOM 3.451309233, HILLSLOPE 1.311155922, MAX_EFFECT 92.63657957, TOP 92.51088835",5.87
same,PXC50,"BOTTOM -7.309973035, HILLSLOPE 0.885022203, MAX_EFFECT 95.56840077, TOP 99.22229829",5.83
same,PXC50,"BOTTOM -8.727655422, HILLSLOPE 0.982384922, MAX_EFFECT 94.42060086, TOP 95.2064332",5.96
CCc1nc(NCc2ccccn2)c2cc(CC)sc2n1,PXC50,MAX_EFFECT 4.176904177,< 4
same,PXC50,MAX_EFFECT 4.522613065,< 4
Cn1ncc2c(NCCCn3cnnc3)nc(Nc3ccc(F)c(F)c3)nc21,PXC50,"BOTTOM 1.83375179, HILLSLOPE 0.958532355, MAX_EFFECT 86.4608076, TOP 100.0",4.67
same,PXC50,"BOTTOM -0.68283143, HILLSLOPE 0.850398367, MAX_EFFECT 82.59187621, TOP 94.39900943",4.98
same,PXC50,"BOTTOM -3.068523854, HILLSLOPE 0.793433763, MAX_EFFECT 81.54506438, TOP 111.1617786",4.55
CS(=O)(=O)N1CCN(c2ccc3ccc(C(=O)NCC4CCCO4)cn23)CC1 (stereo not drawn),PXC50,"BOTTOM -3.857720999, HILLSLOPE 1.705839216, MAX_EFFECT 57.40402194, TOP 63.01150798",4.63
same,PXC50,"BOTTOM -4.829130924, HILLSLOPE 1.927262902, MAX_EFFECT 52.15311005, TOP 54.22060795",4.86
Cc1nc(-c2cc(Cl)c3c(c2)CC(CN)O3)c[nH]1 (stereo not drawn),PXC50,MAX_EFFECT 32.65306122,< 4
same,PXC50,MAX_EFFECT 37.68115942,< 4
same,PXC50,MAX_EFFECT 41.5061296,< 4
CCc1cccc(Nc2nc(NCCO)c3sccc3n2)c1,PXC50,MAX_EFFECT 17.21470019,< 4
same,PXC50,MAX_EFFECT 27.31277533,< 4
same,PXC50,MAX_EFFECT 37.39669421,< 4
COc1cc2ccc(N3CCN(S(C)(=O)=O)CC3)n2cc1C(=O)NC1CCCC1,PXC50,"BOTTOM 1.185639049, HILLSLOPE 1.624291099, MAX_EFFECT 57.89473684, TOP 63.90970976",4.71
same,PXC50,"BOTTOM -1.038445777, HILLSLOPE 1.129445656, MAX_EFFECT 51.04166667, TOP 100.0",4.35
OCCCNc1ccnc(Nc2cccc(C(F)(F)F)c2)n1,PXC50,"BOTTOM -1.471323434, HILLSLOPE 0.842843203, MAX_EFFECT 51.77570093, TOP 92.13190163",4.16
same,PXC50,"BOTTOM -3.274011796, HILLSLOPE 1.62633592, MAX_EFFECT 57.93991416, TOP 100.0",4.09
same,PXC50,MAX_EFFECT 49.40617577,< 4
O=C(CCc1n[nH]c2c1CCCC2)N1C[C@@H]2CC[C@H](C1)N(CC1CC1)C2,PXC50,"BOTTOM 12.11622841, HILLSLOPE 1.527540497, MAX_EFFECT 61.47110333, TOP 100.0",4.08
same,PXC50,"BOTTOM -0.508945456, HILLSLOPE 1.017254843, MAX_EFFECT 57.14285714, TOP 100.0",4.12
same,PXC50,"BOTTOM -1.441363941, HILLSLOPE 1.01121357, MAX_EFFECT 60.86956522, TOP 100.0",4.2
C[C@H](CO)Nc1nc(Nc2ccc(F)c(F)c2)nc2c1cnn2C,PXC50,"BOTTOM 0.704945414, HILLSLOPE 0.848291247, MAX_EFFECT 90.56603774, TOP 99.28027428",5.18
same,PXC50,"BOTTOM -2.01884568, HILLSLOPE 0.856610715, MAX_EFFECT 86.93586698, TOP 98.70470885",5.08
same,PXC50,"BOTTOM -5.653457492, HILLSLOPE 0.743768618, MAX_EFFECT 93.13304721, TOP 109.1674954",5.06
